Results published in PMC7862700, “An all-to-all approach to the identification of sequence-specific readers for epigenetic DNA modifications on cytosine”.

What was measured:
Test in all cases: DAPPL (digital affinity profiling via proximity ligation, sequencing); 10 mM Tris-HCl pH 7.5, 50 mM NaCl, 1 mM DTT, 4% glycerol, room temperature, 30 min; GST-TFs on glutathione beads, 16-mer random dsDNA library, 0.1% formaldehyde crosslink after washing; high values mean tight binding
FEV = target: T1, FEV (Homo sapiens, UniProt Q99581 1-238); conditions: protein: recombinant; tags: N-terminal GST; dsDNA, one strand shown
T1 sequence: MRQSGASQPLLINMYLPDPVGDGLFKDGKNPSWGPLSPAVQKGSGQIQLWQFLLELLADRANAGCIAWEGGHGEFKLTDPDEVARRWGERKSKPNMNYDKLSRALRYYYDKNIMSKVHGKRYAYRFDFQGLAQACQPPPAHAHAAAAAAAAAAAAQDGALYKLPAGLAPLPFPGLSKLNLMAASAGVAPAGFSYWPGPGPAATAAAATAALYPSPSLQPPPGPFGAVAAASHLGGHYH
In short: (§1)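 Human transcription factors were made in yeast as GST fusions, captured on glutathione beads and barcoded with DNA. With a tag-only sample included, the pool was incubated with 200 nmole of a random double-stranded 16-mer DNA library in Tris/NaCl/DTT/glycerol buffer at room temperature for 30 min, then crosslinked with 0.1% formaldehyde after washing, ligated by proximity, amplified and sequenced. For binding signal, each hexamer's read frequency for a factor is divided by its frequency for the tag-only sample.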

ETV5 = ETV5 (Homo sapiens, UniProt P41161 1-510); conditions: protein: recombinant; tags: N-terminal GST; dsDNA, one strand shown
Chain of ETV5 (P41161 whole entry): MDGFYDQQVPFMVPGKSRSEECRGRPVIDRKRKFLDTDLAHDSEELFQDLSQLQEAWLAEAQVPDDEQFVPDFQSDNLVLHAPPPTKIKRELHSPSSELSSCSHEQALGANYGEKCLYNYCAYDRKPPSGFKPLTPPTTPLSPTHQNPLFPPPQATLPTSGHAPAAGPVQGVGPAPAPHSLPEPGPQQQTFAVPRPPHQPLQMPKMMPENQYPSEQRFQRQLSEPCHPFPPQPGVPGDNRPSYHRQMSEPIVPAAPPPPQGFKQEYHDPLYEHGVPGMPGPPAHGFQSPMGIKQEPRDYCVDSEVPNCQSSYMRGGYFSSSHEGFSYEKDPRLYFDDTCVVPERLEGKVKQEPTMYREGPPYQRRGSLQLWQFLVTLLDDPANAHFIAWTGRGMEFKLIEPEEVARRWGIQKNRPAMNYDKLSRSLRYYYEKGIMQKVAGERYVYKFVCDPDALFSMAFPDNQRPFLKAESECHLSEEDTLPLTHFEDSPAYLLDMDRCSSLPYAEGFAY
In short: as §1

HSF1 = HSF1 (Homo sapiens, UniProt Q00613 1-529); conditions: protein: recombinant; tags: N-terminal GST; chain copies: 3; dsDNA, one strand shown
Chain of HSF1 (Q00613 whole entry): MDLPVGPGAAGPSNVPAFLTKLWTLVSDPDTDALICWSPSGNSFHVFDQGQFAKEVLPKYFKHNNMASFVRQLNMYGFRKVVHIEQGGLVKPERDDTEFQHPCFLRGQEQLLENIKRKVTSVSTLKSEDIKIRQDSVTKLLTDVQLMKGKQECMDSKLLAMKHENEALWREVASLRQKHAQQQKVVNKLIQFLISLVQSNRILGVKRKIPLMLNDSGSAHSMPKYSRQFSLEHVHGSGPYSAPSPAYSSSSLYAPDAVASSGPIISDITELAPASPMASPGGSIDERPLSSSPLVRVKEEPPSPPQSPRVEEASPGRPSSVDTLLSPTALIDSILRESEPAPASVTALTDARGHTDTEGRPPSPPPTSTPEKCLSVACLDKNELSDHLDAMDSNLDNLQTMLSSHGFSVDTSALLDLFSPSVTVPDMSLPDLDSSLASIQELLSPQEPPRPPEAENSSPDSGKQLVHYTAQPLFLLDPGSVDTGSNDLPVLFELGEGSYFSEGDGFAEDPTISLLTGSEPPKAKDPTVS
In short: as §1

SPIC = target: T2, SPIC (Homo sapiens, UniProt Q8N5J4 1-248); conditions: protein: recombinant; tags: N-terminal GST; dsDNA, one strand shown
T2 sequence: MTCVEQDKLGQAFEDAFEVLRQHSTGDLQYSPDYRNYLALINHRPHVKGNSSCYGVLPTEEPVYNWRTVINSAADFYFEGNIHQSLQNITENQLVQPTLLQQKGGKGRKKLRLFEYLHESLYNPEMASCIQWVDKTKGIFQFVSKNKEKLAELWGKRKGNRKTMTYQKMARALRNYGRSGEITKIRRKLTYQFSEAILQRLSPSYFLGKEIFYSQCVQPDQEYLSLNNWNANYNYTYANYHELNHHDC
In short: as §1

ELF4 = ELF4 (Homo sapiens, UniProt Q99607 1-663); conditions: protein: recombinant; tags: N-terminal GST; dsDNA, one strand shown
Chain of ELF4 (Q99607 whole entry): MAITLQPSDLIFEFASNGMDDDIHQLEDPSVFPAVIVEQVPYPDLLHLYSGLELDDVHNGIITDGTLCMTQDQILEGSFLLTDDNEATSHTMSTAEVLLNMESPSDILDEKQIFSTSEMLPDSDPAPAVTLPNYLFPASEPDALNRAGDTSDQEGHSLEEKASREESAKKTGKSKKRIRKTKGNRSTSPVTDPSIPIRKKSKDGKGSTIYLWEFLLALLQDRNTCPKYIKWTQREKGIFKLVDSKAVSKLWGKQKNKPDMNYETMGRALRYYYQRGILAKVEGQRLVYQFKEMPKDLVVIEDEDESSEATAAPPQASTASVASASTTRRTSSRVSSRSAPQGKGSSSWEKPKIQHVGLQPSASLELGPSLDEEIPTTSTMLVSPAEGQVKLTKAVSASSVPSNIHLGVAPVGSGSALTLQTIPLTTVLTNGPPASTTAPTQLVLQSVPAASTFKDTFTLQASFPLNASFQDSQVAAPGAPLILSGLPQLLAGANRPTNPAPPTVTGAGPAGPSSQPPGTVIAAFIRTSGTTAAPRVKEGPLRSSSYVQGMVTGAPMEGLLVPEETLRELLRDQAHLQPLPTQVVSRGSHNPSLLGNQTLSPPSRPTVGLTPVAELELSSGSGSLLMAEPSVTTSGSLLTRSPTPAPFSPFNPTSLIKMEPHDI
In short: as §1

ELK4 = target: T3, ELK4 (Homo sapiens, UniProt P28324-2 1-405); conditions: protein: recombinant; tags: N-terminal GST; dsDNA, one strand shown
T3 sequence: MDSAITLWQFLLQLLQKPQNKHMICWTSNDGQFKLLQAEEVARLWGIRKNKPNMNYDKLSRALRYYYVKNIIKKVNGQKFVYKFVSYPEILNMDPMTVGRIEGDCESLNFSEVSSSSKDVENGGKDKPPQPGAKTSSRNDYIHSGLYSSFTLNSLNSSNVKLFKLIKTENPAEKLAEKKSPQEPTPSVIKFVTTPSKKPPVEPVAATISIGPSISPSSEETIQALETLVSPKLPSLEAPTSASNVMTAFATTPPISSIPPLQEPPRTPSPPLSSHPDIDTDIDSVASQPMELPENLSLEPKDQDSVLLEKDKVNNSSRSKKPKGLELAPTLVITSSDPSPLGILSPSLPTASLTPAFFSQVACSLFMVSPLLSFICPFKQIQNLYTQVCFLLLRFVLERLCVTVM
In short: as §1

ETV2 = target: T4, ETV2 (Homo sapiens, UniProt O00321 1-342); conditions: protein: recombinant; tags: N-terminal GST; dsDNA, one strand shown
T4 sequence: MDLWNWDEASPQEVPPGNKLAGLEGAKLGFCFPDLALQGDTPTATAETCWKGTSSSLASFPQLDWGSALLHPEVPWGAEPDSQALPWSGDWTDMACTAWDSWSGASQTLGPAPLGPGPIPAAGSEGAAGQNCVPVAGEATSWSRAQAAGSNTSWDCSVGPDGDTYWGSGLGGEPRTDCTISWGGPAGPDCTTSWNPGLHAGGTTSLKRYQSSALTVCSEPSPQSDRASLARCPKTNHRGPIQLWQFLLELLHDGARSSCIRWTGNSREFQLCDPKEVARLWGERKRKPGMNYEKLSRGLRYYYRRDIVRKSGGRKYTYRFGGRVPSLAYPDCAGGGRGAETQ
In short: as §1

ELF3 = target: T5, ELF3 (Homo sapiens, UniProt P78545 1-371); conditions: protein: recombinant; tags: N-terminal GST; dsDNA, one strand shown
T5 sequence: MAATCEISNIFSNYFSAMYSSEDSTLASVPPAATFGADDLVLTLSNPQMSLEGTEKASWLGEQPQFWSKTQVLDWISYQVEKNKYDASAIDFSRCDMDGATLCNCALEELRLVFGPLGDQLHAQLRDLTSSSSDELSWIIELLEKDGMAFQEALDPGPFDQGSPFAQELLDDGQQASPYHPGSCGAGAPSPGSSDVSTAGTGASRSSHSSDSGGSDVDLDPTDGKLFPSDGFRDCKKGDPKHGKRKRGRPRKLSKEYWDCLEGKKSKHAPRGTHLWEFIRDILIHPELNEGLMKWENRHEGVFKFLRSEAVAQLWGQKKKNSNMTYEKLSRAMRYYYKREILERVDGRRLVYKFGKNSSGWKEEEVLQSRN
In short: as §1

CRX = CRX (Homo sapiens, UniProt O43186 1-299); conditions: protein: recombinant; tags: N-terminal GST; dsDNA, one strand shown
Chain of CRX (O43186 whole entry): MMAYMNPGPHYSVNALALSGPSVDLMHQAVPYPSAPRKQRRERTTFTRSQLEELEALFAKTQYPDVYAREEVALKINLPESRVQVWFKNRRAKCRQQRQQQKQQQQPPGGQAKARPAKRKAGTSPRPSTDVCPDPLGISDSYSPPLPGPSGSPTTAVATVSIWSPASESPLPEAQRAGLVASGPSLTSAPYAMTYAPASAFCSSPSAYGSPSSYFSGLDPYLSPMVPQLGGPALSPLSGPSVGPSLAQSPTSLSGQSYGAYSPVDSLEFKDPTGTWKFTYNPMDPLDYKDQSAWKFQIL
In short: as §1

ETV1 = ETV1 (Homo sapiens, UniProt P50549 1-477); conditions: protein: recombinant; tags: N-terminal GST; dsDNA, one strand shown
Chain of ETV1 (P50549 whole entry): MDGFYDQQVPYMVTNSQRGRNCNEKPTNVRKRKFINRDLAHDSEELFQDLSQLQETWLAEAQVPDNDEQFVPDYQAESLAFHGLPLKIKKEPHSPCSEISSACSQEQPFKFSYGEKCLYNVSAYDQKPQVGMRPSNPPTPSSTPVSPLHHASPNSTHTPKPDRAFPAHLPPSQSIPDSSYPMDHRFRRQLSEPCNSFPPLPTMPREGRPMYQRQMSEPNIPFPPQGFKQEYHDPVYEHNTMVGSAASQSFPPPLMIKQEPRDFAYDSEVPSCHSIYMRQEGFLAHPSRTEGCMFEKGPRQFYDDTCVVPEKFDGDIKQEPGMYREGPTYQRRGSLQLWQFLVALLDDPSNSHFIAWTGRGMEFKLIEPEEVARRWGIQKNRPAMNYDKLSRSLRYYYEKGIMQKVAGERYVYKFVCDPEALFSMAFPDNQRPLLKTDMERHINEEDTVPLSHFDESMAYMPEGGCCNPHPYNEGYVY
In short: as §1

ERF = target: T6, ERF (Homo sapiens, UniProt P50548 1-548); conditions: protein: recombinant; tags: N-terminal GST; dsDNA, one strand shown
T6 sequence: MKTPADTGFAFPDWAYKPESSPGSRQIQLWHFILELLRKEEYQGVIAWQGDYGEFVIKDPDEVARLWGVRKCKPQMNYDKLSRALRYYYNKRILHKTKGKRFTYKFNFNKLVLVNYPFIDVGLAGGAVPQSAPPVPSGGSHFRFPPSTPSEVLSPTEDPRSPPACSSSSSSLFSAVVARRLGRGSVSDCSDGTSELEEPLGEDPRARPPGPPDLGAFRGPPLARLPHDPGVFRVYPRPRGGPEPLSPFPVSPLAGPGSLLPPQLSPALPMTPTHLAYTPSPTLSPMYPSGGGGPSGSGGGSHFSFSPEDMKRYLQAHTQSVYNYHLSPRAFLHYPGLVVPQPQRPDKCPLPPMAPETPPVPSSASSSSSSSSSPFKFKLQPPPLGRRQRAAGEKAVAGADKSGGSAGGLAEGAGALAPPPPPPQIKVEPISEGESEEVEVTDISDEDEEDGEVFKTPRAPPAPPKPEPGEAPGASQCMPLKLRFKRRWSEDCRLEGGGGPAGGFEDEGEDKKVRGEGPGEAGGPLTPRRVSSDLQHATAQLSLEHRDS
In short: as §1

ETV3L = target: T7, ETV3L (Homo sapiens, UniProt Q6ZN32 1-361); conditions: protein: recombinant; tags: N-terminal GST; dsDNA, one strand shown
T7 sequence: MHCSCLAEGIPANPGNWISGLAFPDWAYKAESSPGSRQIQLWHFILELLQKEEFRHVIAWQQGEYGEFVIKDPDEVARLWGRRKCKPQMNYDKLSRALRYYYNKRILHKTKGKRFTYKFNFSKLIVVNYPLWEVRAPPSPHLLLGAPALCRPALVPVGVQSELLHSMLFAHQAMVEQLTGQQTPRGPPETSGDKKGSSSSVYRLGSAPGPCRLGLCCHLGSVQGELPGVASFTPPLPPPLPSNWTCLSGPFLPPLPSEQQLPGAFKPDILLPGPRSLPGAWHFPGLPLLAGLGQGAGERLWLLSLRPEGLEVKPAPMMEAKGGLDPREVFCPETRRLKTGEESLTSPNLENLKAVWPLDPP
In short: as §1

ETS2 = target: T8, ETS2 (Homo sapiens, UniProt P15036 1-469); conditions: protein: recombinant; tags: N-terminal GST; dsDNA, one strand shown
T8 sequence: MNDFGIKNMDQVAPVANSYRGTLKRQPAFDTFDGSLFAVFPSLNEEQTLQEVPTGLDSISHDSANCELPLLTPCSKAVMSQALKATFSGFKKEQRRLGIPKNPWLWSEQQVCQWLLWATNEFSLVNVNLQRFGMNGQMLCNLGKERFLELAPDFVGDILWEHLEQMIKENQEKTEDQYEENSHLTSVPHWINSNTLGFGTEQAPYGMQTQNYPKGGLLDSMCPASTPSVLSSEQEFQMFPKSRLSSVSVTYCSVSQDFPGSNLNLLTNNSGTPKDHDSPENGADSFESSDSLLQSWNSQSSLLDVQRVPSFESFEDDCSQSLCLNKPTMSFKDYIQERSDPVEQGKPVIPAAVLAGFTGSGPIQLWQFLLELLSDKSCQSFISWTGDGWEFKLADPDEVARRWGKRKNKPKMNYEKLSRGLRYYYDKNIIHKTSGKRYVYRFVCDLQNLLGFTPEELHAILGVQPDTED
In short: as §1

SPDEF = target: T9, SPDEF (Homo sapiens, UniProt O95238 1-335); conditions: protein: recombinant; tags: N-terminal GST; dsDNA, one strand shown
T9 sequence: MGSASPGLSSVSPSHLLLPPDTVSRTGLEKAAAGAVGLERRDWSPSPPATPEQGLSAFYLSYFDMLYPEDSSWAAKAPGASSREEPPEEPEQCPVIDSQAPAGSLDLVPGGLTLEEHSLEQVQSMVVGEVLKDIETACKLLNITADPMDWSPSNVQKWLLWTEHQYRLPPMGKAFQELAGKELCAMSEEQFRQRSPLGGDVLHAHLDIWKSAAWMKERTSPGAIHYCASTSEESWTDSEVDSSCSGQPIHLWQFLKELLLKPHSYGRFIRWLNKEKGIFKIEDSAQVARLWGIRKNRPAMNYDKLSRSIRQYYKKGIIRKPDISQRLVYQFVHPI
In short: as §1

ETV7 = target: T10, ETV7 (Homo sapiens, UniProt Q9Y603 1-341); conditions: protein: recombinant; tags: N-terminal GST; dsDNA, one strand shown
T10 sequence: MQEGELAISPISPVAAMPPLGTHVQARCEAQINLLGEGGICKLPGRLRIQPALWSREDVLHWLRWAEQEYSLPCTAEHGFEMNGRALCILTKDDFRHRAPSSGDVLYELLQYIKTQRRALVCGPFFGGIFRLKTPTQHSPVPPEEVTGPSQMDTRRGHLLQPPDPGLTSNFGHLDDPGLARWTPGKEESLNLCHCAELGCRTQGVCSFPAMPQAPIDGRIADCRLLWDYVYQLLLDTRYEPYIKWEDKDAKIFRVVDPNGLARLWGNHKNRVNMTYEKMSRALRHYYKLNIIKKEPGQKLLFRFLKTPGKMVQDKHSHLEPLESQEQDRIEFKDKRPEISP
In short: as §1

ELF5 = target: T11, ELF5 (Homo sapiens, UniProt Q9UKW6-2 1-255); conditions: protein: recombinant; tags: N-terminal GST; dsDNA, one strand shown
T11 sequence: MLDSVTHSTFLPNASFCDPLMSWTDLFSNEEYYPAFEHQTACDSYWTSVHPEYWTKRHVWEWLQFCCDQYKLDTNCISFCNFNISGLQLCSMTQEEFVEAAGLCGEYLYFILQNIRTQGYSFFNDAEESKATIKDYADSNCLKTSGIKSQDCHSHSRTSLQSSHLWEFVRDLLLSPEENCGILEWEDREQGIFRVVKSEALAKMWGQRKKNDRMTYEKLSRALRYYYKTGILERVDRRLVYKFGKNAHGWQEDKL
In short: as §1

ETV3 = target: T12, ETV3 (Homo sapiens, UniProt P41162-2 1-143); conditions: protein: recombinant; tags: N-terminal GST; dsDNA, one strand shown
T12 sequence: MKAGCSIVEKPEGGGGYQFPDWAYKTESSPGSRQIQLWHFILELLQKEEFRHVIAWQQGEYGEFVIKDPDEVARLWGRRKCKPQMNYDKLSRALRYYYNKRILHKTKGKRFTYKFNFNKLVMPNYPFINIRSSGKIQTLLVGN
In short: as §1

ETV6 = ETV6 (Homo sapiens, UniProt P41212 1-452); conditions: protein: recombinant; tags: N-terminal GST; dsDNA, one strand shown
Chain of ETV6 (P41212 whole entry): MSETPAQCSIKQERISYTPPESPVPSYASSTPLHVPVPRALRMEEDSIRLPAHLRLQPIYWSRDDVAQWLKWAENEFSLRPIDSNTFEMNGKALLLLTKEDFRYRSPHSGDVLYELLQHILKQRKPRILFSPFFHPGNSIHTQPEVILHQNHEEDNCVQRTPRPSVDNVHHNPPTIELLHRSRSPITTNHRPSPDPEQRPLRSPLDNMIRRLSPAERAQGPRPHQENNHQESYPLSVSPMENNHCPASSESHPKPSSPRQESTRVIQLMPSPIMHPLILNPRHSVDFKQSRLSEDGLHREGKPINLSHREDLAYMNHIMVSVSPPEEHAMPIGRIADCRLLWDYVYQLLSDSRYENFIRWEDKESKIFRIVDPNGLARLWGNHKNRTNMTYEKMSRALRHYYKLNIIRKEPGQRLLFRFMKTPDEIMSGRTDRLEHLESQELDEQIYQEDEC
In short: as §1

**Q.** Which binding signal (FEV) does the source give for TGACTT here?
**A.** 1.59 fold enrichment (6-mer frequency, TF over GST control)

**Q.** And the binding signal (ETV5)?
**A.** 1.52 fold enrichment (6-mer frequency, TF over GST control)

**Q.** And the binding signal (HSF1)?
**A.** 1.15 fold enrichment (6-mer frequency, TF over GST control)

**Q.** And the binding signal (SPIC)?
**A.** 1.37 fold enrichment (6-mer frequency, TF over GST control)

**Q.** And the binding signal (ELF4)?
**A.** 1.45 fold enrichment (6-mer frequency, TF over GST control)

**Q.** And the binding signal (ELK4)?
**A.** 1.4 fold enrichment (6-mer frequency, TF over GST control)

**Q.** What about the binding signal (ETV2) of the same sequence?
**A.** 1.44 fold enrichment (6-mer frequency, TF over GST control)

**Q.** What about the binding signal (ELF3) of the same sequence?
**A.** 1.55 fold enrichment (6-mer frequency, TF over GST control)

**Q.** What about the binding signal (CRX) of the same sequence?
**A.** 1.29 fold enrichment (6-mer frequency, TF over GST control)

**Q.** What about the binding signal (ETV1) of the same sequence?
**A.** 1.47 fold enrichment (6-mer frequency, TF over GST control)

**Q.** What about the binding signal (ERF) of the same sequence?
**A.** 1.45 fold enrichment (6-mer frequency, TF over GST control)

**Q.** What about the binding signal (ETV3L) of the same sequence?
**A.** 1.4 fold enrichment (6-mer frequency, TF over GST control)

**Q.** What about the binding signal (ETS2) of the same sequence?
**A.** 1.53 fold enrichment (6-mer frequency, TF over GST control)

**Q.** And the binding signal (SPDEF)?
**A.** 1.24 fold enrichment (6-mer frequency, TF over GST control)

**Q.** What about the binding signal (ETV7) of the same sequence?
**A.** 1.48 fold enrichment (6-mer frequency, TF over GST control)

**Q.** And the binding signal (ELF5)?
**A.** 1.56 fold enrichment (6-mer frequency, TF over GST control)

**Q.** What about the binding signal (ETV3) of the same sequence?
**A.** 1.46 fold enrichment (6-mer frequency, TF over GST control)

**Q.** And the binding signal (ETV6)?
**A.** 1.39 fold enrichment (6-mer frequency, TF over GST control)
